Experimental data as given in PubChem BioAssay (NCI).
The panel holds about 83,000 compounds, 20% with a hit somewhere; the sample as a whole holds those more often.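 Percent growth is the endpoint: 0 to 100 indicates growth inhibition (40 means 60% inhibition), 0 means no net growth, and negative values indicate cell death.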 Activity calls are given as the source filed them. How the source made its calls: active means growth percent below 10; inactive means the rest.

Test system: IGROV1 ovarian
Assay: NCI-60 one-dose screen, 48 h (100 = growth as untreated, 0 = no growth, -100 = all killed)
Settings: 10 µM unless noted

| SMILES | growth |
| --- | --- |
| O=c1[nH]c2c(s1)CCCC2CN1CCCCC1 (stereo unspecified) | 120% (inactive) |
| O=C(N/N=C/c1cccc(O)c1)c1ccccc1Nc1cccc(C(F)(F)F)c1 | 95.3% (inactive) |
| COc1cc2nc(-c3ccc(C#N)cc3)[nH]c(=O)c2cc1OC | 113% (inactive) |
| O=C(Nc1ccccc1)Oc1ccccc1-c1ccccc1 | 107% (inactive) |
| O=C1Nc2c(ccc(Cl)c2Cl)/C1=C/c1ccccn1 | 73.1% (inactive) |
| C(=N\Nc1ncc(-c2cc3cc4c(cc3o2)OCO4)s1)/c1c[nH]c2ccccc12 | -43.8% (active) |
| C1=C2CNCC3=Cc4ccc5ccccc5c4OC23Oc2c1ccc1ccccc21 | 39.9% (inactive) |
| Nc1cc(N)c2cccnc2c1O | 66.7% (inactive) |
| CC1=NNC(=O)C1CCC(=O)N/N=C(\C)c1ccc2ccccc2c1 (stereo unspecified) | 92.6% (inactive) |
| COc1ccc(CNC(=O)COc2ccc(/C=N/Nc3nc4ccccc4s3)cc2)cc1 | 28.8% (inactive) |
| CCCN=C(N)c1ccc(NC(=O)c2ccc(C(=O)Nc3ccc(C(N)=NCCC)cc3)cc2)cc1 | 96.6% (inactive) |
| BrC(Br)(Br)c1cnc2ccccc2n1 | 51.9% (inactive) |
| O=C1/C(=C\c2cn(Cc3ccccc3)c3ccc(Br)cc23)c2ccccc2N1c1c(Cl)cccc1Cl | 105% (inactive) |
| COc1ccc(-n2cc(-c3cc(OC)c(OC)c(OC)c3)n(C(C)=O)c2=O)cc1 | 107% (inactive) |
| O=C(N/N=C/c1ccc(O)c(O)c1)c1sc2ccccc2c1Cl | 64.1% (inactive) |
| COc1ccc(OC)c(/C=C/[C@H]2O[C@@H](C)[C@H](O)[C@@H]2O)c1 | 105% (inactive) |
| CCN(CCNc1cc(OC)cc2cccnc12)CCc1ccccc1 | 94.6% (inactive) |
| CCCC/C(=N\N=C(N)N)c1ccc(F)cc1 | 45% (inactive) |

| SMILES | growth |
| --- | --- |
| O=S(=O)(c1ccc(N/N=C\c2ccccc2)cc1)c1ccc(N/N=C/c2ccccc2)cc1 | 72.1% (inactive) |
| CCOC(=O)C1=C(C)NC(C)=C(C(=O)OCC)C1c1cc(Br)c(O)c(OC)c1 | 49.9% (inactive) |
| CS(=O)(=O)OCCN(CCOS(C)(=O)=O)c1ccc(/C=N/Nc2ccc([N+](=O)[O-])cc2[N+](=O)[O-])cc1 | 72% (inactive) |
| COc1nccnn1 | 118% (inactive) |
| COC(=O)C1NC(=S)N(c2ccc(Cl)cc2)C1/C=C/c1ccccc1 (stereo unspecified) | 106% (inactive) |
| COc1cc(CCNc2nc3cc(N)cc(N)c3nc2-c2ccccc2)cc(OC)c1 | 27.8% (inactive) |
| O=C(O)/C=C\C(=O)N1C/C(=C\c2ccccc2Cl)C(=O)/C(=C/c2ccccc2Cl)C1 | 1.94% (active) |
| O=C1/C(=C/c2ccc(O)cc2)COc2ccc(-c3ccccc3)cc21 | 51.6% (inactive) |
| Cc1[nH]n(-c2cccc(Cl)c2)c(=O)c1/C=C1\C=Nc2ccc(Br)cc21 | 19.3% (inactive) |
| CO[C@@H]1[C@H](N(C)C(=O)c2ccccc2)C[C@@H]2O[C@]1(C)n1c3ccccc3c3c4c(c5c6ccccc6n2c5c31)C(=O)NC4=O | 7.2% (active) |
| Cc1cc2cc3cc(C)c(N)cc3[n+](C)c2cc1N | 16.1% (inactive) |
| CNC(=O)Nc1ccc(-c2nc(N3CCOCC3)nc3c2cnn3C2CCOCC2)cc1 | -27.6% (active) |
| COc1ccc(/C=N/NC(=O)c2cccc3cc[nH]c23)cc1O | 36.4% (inactive) |
| NC(=S)N/N=C(/c1ccccc1)c1ccccc1N | 40.1% (inactive) |
| COc1ccc(-c2cnnc3c(-c4cccc(C(F)(F)F)c4)cnn23)cc1 | 64.1% (inactive) |
| COc1ccc(C2CC(n3nnnc3-c3ccccc3)=NN2)cc1 (stereo unspecified) | 64.8% (inactive) |
| O=C1Nc2ccccc2/C1=C\c1cccc(/C=C2/C(=O)Nc3ccccc32)n1 | -66.8% (active) |

Test system: OVCAR-3 ovarian
Assay: as above
Settings: 10 µM unless noted

| SMILES | growth |
| --- | --- |
| O=c1[nH]c2c(s1)CCCC2CN1CCCCC1 (stereo unspecified) | 111% (inactive) |
| O=C(N/N=C/c1cccc(O)c1)c1ccccc1Nc1cccc(C(F)(F)F)c1 | 62.1% (inactive) |
| COc1cc2nc(-c3ccc(C#N)cc3)[nH]c(=O)c2cc1OC | 109% (inactive) |
| O=C(Nc1ccccc1)Oc1ccccc1-c1ccccc1 | 106% (inactive) |
| O=C1Nc2c(ccc(Cl)c2Cl)/C1=C/c1ccccn1 | 84.6% (inactive) |
| COc1cc2nnn3c4ncccc4c(N=O)c3c2cc1OC | 120% (inactive) |
| C(=N\Nc1ncc(-c2cc3cc4c(cc3o2)OCO4)s1)/c1c[nH]c2ccccc12 | -44.4% (active) |
| Nc1cc(N)c2cccnc2c1O | 89% (inactive) |
| CC1=NNC(=O)C1CCC(=O)N/N=C(\C)c1ccc2ccccc2c1 (stereo unspecified) | 105% (inactive) |
| COc1ccc(CNC(=O)COc2ccc(/C=N/Nc3nc4ccccc4s3)cc2)cc1 | 25.3% (inactive) |
| CCCN=C(N)c1ccc(NC(=O)c2ccc(C(=O)Nc3ccc(C(N)=NCCC)cc3)cc2)cc1 | 102% (inactive) |
| BrC(Br)(Br)c1cnc2ccccc2n1 | -27.5% (active) |
| O=C1/C(=C\c2cn(Cc3ccccc3)c3ccc(Br)cc23)c2ccccc2N1c1c(Cl)cccc1Cl | 119% (inactive) |
| COc1ccc(-n2cc(-c3cc(OC)c(OC)c(OC)c3)n(C(C)=O)c2=O)cc1 | 108% (inactive) |
| O=C(N/N=C/c1ccc(O)c(O)c1)c1sc2ccccc2c1Cl | 96.9% (inactive) |
| COc1ccc(OC)c(/C=C/[C@H]2O[C@@H](C)[C@H](O)[C@@H]2O)c1 | 125% (inactive) |
| Cn1ncc2c(Nc3ccccc3Cl)nc(Cl)nc21 | 164% (inactive) |
| CCN(CCNc1cc(OC)cc2cccnc12)CCc1ccccc1 | 79% (inactive) |

| SMILES | growth |
| --- | --- |
| CCCC/C(=N\N=C(N)N)c1ccc(F)cc1 | -11.4% (active) |
| O=S(=O)(c1ccc(N/N=C\c2ccccc2)cc1)c1ccc(N/N=C/c2ccccc2)cc1 | 72.2% (inactive) |
| CS(=O)(=O)OCCN(CCOS(C)(=O)=O)c1ccc(/C=N/Nc2ccc([N+](=O)[O-])cc2[N+](=O)[O-])cc1 | 107% (inactive) |
| COc1nccnn1 | 146% (inactive) |
| COC(=O)C1NC(=S)N(c2ccc(Cl)cc2)C1/C=C/c1ccccc1 (stereo unspecified) | 101% (inactive) |
| COc1cc(CCNc2nc3cc(N)cc(N)c3nc2-c2ccccc2)cc(OC)c1 | -66.2% (active) |
| O=C(O)/C=C\C(=O)N1C/C(=C\c2ccccc2Cl)C(=O)/C(=C/c2ccccc2Cl)C1 | -37.7% (active) |
| O=C1/C(=C/c2ccc(O)cc2)COc2ccc(-c3ccccc3)cc21 | 56.5% (inactive) |
| Cc1[nH]n(-c2cccc(Cl)c2)c(=O)c1/C=C1\C=Nc2ccc(Br)cc21 | -47.2% (active) |
| CO[C@@H]1[C@H](N(C)C(=O)c2ccccc2)C[C@@H]2O[C@]1(C)n1c3ccccc3c3c4c(c5c6ccccc6n2c5c31)C(=O)NC4=O | 46.7% (inactive) |
| Cc1cc2cc3cc(C)c(N)cc3[n+](C)c2cc1N | 1.65% (active) |
| CNC(=O)Nc1ccc(-c2nc(N3CCOCC3)nc3c2cnn3C2CCOCC2)cc1 | 1.45% (active) |
| COc1ccc(/C=N/NC(=O)c2cccc3cc[nH]c23)cc1O | 1.58% (active) |
| NC(=S)N/N=C(/c1ccccc1)c1ccccc1N | 50.7% (inactive) |
| CCCOc1nc(SCCC)nc2c1cnn2-c1ccccc1 | 94.8% (inactive) |
| COc1ccc(-c2cnnc3c(-c4cccc(C(F)(F)F)c4)cnn23)cc1 | 26.4% (inactive) |
| COc1ccc(C2CC(n3nnnc3-c3ccccc3)=NN2)cc1 (stereo unspecified) | 75.1% (inactive) |
| O=C1Nc2ccccc2/C1=C\c1cccc(/C=C2/C(=O)Nc3ccccc32)n1 | -89.6% (active) |
